Results as given in PubChem BioAssay.
Active and inactive are the calls of the source.

Columns and labels:
[1] = compounds binding Alexa647 anti-His antibody – biochemical, small-molecule microarray, 635 nm fluorescence, artefact control for SMM control protein annotation, primary screen (AID 1128); details: higher = more signal;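 also: score merges feature fluorescence with signal-to-noise for each printed compound spot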
[2] = system: Human papillomavirus type 1a E7 protein (residues 1-88); assay: HPV1a E7 small-molecule binders, primary screen, biochemical, small-molecule microarray, residues 1-88, 635 nm (AID 1129); details: small-molecule microarray binding, fluorescence 635 nm; higher = more signal
[3] = biological target: Focal adhesion kinase 1 (Homo sapiens) (UniProt Q05397); assay: PTK2 protein binding on printed compound slides – biochemical, small-molecule microarray, 635/667 nm fluorescence, BSA, DTT, primary screen (AID 1130); details: 635 nm fluorescence, higher = more signal;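 also: composite of spot emission at 667 nm and signal to noise over triplicate slides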
[4] = system: Fibrinogen (Alexa647-labelled); assay: Alexa647-fibrinogen binding to printed small molecules – biochemical, small-molecule microarray, 635/667 nm fluorescence, artefact control for SMM control-protein annotation, profiling panel (AID 1131); details: fibrinogen-A647 binding fluorescence, higher = more signal;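 also: z-score merges 667 nm fluorescence with per-spot signal-to-noise over triplicate slides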
[5] = biological target: Follistatin (Homo sapiens) (UniProt P19883); assay: FST protein binding to printed compounds – biochemical, small-molecule microarray, 635/667 nm fluorescence, primary screen (AID 1132); details: 635 nm fluorescence, higher = more signal
[6] = biological target: Fibroblast growth factor 2 (Homo sapiens) (UniProt P09038); assay: basic fibroblast growth factor binding to printed compounds – biochemical, small-molecule microarray, 635/667 nm fluorescence, primary screen (AID 1133); details: FGF2, fluorescence 635/667, higher = more signal
[7] = JC-1 mitochondrial potential readout, lung cancer cells – cell-based, A549, JC-1 fluorescence, basal, 24 h, 100 nL, profiling panel (AID 1138); details: higher = more signal;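 also: A549 lung adenocarcinoma cells under basal conditions with no added stimulus; test concentration not given here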
Lefty1 = Lefty1 protein binding to printed compounds – biochemical, small-molecule microarray, 635/667 nm fluorescence, primary screen (AID 1139); details: fluorescence 635/667, higher = more signal
[8] = system: wheat germ agglutinin (Triticum aestivum), Alexa647-labelled; assay: Alexa647-WGA lectin binding to printed small molecules – biochemical, small-molecule microarray, 635/667 nm fluorescence, artefact control for SMM control-protein annotation, profiling panel (AID 1140); details: WGA-A647 binding, 635 nm fluorescence, higher = more signal;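 also: score merges 667 nm feature emission with signal to noise over triplicate slides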
[9] = biological target: Luciferin 4-monooxygenase (Photinus pyralis) (UniProt P08659); assay: inhibition of purified Photinus pyralis luciferase – biochemical, luminescence, purified enzyme, 2006 set, primary screen (AID 1141); details: purified firefly luciferase, SteadyGlo luminescence, 30 min; higher = more signal, called active from +8 up or from −8 down;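 also: cell-free assay with purified firefly luciferase at 100 ng per well in PBS; test concentration not given here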
Chain of Luciferin 4-monooxygenase (Photinus pyralis) (P08659 whole entry, looked up): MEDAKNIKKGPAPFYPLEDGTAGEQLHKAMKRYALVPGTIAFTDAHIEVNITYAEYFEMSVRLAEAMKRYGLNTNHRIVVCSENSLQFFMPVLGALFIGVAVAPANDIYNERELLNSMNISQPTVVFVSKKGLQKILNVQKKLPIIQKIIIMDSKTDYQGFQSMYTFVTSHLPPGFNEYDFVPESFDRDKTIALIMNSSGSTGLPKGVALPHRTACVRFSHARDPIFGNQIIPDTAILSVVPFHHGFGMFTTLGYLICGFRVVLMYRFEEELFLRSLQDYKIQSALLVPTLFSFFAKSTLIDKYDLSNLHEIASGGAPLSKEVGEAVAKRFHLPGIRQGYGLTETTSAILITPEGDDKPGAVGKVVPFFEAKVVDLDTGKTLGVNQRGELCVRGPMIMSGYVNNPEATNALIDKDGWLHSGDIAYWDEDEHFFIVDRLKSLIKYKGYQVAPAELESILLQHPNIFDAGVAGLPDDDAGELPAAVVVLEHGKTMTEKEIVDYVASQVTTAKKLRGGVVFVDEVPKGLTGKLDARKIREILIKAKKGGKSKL

Chain of Follistatin (Homo sapiens) (P19883 whole entry, looked up): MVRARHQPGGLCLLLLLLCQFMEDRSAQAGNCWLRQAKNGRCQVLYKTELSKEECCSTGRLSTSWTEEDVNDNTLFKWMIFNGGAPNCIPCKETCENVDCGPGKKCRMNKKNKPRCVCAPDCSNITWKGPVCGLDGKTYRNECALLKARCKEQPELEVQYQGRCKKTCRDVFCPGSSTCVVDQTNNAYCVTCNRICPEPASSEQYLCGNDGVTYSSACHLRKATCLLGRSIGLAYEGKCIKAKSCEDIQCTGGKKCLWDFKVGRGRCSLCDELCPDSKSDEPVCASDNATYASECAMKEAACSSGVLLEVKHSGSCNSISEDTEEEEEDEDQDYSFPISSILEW
Chain of Focal adhesion kinase 1 (Homo sapiens) (Q05397 whole entry, looked up): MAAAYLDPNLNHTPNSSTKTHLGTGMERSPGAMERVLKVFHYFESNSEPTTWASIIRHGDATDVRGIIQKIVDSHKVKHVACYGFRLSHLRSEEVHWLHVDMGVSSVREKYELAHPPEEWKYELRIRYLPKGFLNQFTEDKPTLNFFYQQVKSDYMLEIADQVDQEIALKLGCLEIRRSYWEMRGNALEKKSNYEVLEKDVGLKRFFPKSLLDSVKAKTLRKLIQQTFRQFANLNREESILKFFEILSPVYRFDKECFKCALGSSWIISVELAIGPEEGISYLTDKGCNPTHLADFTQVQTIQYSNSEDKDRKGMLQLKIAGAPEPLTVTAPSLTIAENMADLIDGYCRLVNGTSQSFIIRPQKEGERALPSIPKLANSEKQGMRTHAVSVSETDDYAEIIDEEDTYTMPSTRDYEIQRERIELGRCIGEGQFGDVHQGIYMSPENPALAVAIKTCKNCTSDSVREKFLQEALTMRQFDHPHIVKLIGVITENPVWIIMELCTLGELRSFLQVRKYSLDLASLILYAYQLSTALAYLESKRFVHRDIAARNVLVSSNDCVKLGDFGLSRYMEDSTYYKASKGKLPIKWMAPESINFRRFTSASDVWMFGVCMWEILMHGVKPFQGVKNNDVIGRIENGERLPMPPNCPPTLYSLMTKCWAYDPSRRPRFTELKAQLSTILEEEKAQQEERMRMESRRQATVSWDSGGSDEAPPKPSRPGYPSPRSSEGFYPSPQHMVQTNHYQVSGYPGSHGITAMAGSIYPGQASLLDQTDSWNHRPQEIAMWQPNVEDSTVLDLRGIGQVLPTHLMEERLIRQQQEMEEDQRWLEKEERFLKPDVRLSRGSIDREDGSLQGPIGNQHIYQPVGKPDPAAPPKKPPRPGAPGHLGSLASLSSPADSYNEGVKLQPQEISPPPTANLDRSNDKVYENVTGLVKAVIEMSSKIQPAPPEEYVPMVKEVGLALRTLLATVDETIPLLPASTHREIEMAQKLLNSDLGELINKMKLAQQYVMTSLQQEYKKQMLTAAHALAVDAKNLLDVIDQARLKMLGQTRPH
Chain of Fibroblast growth factor 2 (Homo sapiens) (P09038 whole entry, looked up): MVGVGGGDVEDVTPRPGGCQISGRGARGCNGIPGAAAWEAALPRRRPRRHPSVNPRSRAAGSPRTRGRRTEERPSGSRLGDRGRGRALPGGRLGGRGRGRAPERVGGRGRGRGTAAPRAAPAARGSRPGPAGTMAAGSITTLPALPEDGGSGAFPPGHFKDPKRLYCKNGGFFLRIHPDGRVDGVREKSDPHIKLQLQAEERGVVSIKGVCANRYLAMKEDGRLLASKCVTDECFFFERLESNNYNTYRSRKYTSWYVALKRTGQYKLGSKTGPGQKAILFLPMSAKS

Row | Compound | composite z-score [1] | composite z-score [2] | composite z-score [3] | composite z-score [4] | composite z-score [5] | composite z-score [6] | z-score [7] | composite z-score (Lefty1) | composite z-score [8] | z-score [9]
1 | C=C[C@@H](OC)[C@H](OC(=O)Nc1ccc(OC)cc1)c1ccc(O)c(F)c1 | 0.0143 | -0.0707 | 0.0004 | -0.808 | 1.2 | 0.659 | -0.116 | 1.35 | -0.251 | -3.89 (inactive)
2 | Cc1ccc(S[C@]2(C(=O)NCCN3CCOCC3)CC(=O)N(Cc3ccccc3Cl)[C@@H]2c2ccc(CO)cc2I)cc1 | -0.882 | -0.227 | 1.09 | -0.646 | -0.349 | 0.388 | 1.08 | -1.57 | 0.498 | -0.43 (inactive)
3 | NC(=O)NCC#Cc1ccc2c(c1)[C@]1(C(=O)N2)[C@H](c2ccccc2OCCO)N2[C@H](c3ccccc3)[C@H](c3ccccc3)OC(=O)[C@H]2[C@@H]1C(=O)O | -0.241 | -0.464 | -0.178 | 0.277 | 0.728 | 0.387 | -0.545 | 0.477 | 0.225 | -0.521 (inactive)
4 | O=C1NC(=O)C2C1C=CC(C(O)c1ccco1)N2Nc1ccc(Cl)cc1Cl (stereo not given) | 0.478 | 0.944 | -0.367 | -0.468 | 1.13 | -0.311 | -0.553 | 0.121 | 0.673 | -0.512 (inactive)
5 | Cc1ccc(S[C@]2(C(=O)NCC(F)(F)F)CC(=O)N(Cc3cc(C(F)(F)F)cc(C(F)(F)F)c3)[C@@H]2c2ccc(CO)cc2I)cc1 | 0.214 | -0.698 | -0.301 | -0.994 | -0.887 | -0.91 | -1.01 | -0.708 | -0.314 | 1.5 (inactive)
6 | COC(=O)C1=CC(CCCO)=CC(c2cccs2)N(Cc2cccc(OC(F)(F)F)c2)C=C1C(=O)OC (stereo not given) | 1.51 | 1.23 | 2.18 | 0.972 | 1.23 | -0.141 | 1.87 | 0.233 | 1.13 | -1.41 (inactive)
7 | CC(C)[Si](C#C[Si](C(C)C)(C(C)C)C(C)C)(O[C@H](c1ccccc1)c1cn(Cc2ccccc2)nn1)C(C)C | 0.259 | 0.733 | 0.23 | 0.436 | 0.532 | 0.2 | 0.238 | 0.635 | 0.212 | 0.87 (inactive)
8 | C[N+](C)(C)CCCCCCNC(=O)[C@@H]1C[C@@H]2C(=O)N3CCC[C@H]3C(=O)N2[C@@H]1c1ccc(O)cc1 | 1.36 | 0.451 | 0.0225 | -0.472 | 1.4 | 1.42 | -1.19 | 1.3 | 0.6 | 0.824 (inactive)
9 | COC(=O)[C@@]1(Cc2ccc(F)cc2)[C@H]2c3cc(C(=O)N(C)C)n(Cc4ccc(OC(F)(F)F)cc4)c3C[C@H]2CN1C(=O)c1ccccc1 | 0.348 | 0.626 | 0.0291 | 0.572 | 0.216 | 0.016 | 0.561 | -0.182 | 0.341 | 1.6 (inactive)
10 | CCCC#C[Si](O[C@H](CC)c1cn([C@H](C)c2ccccc2)nn1)(C(C)C)C(C)C | 0.439 | 0.625 | 0.986 | 0.856 | 0.297 | 0.484 | 1.04 | 0.23 | 0.06 | -1.08 (inactive)
11 | COCCCNC(=O)[C@@]1(Sc2ccc(C)cc2)CC(=O)N(C2Cc3ccccc3C2)[C@@H]1c1ccc(CO)cc1 | 0.72 | 0.336 | -0.296 | -0.841 | -1.22 | -1.35 | -0.318 | -1.1 | -1.47 | 0.925 (inactive)
12 | CCCCCCCCCCC(O)C1C=CC2C(=O)N(c3ccccc3)C(=O)C2N1Nc1ccc(C#N)cc1 (stereo not given) | -0.0221 | 1.18 | 0.464 | 0.989 | 0.652 | 0.429 | 3.49 | 0.0328 | 1.13 | 0.675 (inactive)
13 | O=C1O[C@@H](c2ccccc2)[C@@H](c2ccccc2)N2[C@@H](c3ccc(OCCO)cc3)[C@]3(C(=O)Nc4ccc(C#CC5=CCCCC5)cc43)[C@@H](C(=O)NC[C@H](O)c3ccccc3)[C@H]12 | 2.25 | 1.21 | 0.234 | 0.829 | 1.42 | 1.38 | -1.48 | 1.25 | 0.254 | -0.773 (inactive)
14 | CCCC=C(CCC)[C@@H](NS(=O)(=O)CC12CCC(CC1=O)C2(C)C)c1ccc(C(=O)OC)cc1 (stereo not given in full) | 1.33 | 0.71 | 0.187 | 0.0749 | 0.107 | -0.056 | 0.237 | 0.134 | 0.301 | 2.15 (inactive)
15 | CCCCCN1CC=CC23O[C@@H]4C=CCCOC(=O)C4[C@H]2C(=O)N(CCCCCCO)[C@@H]3C1=O (stereo not given in full) | 2.82 | -0.0566 | -0.0757 | -1.21 | -0.444 | -0.439 | 0.608 | -0.0715 | -0.411 | -0.086 (inactive)
16 | COCCOC(=O)N1C(=O)[C@@]2(c3cc(C#CCNC(N)=O)ccc31)[C@H](C(N)=O)[C@H]1C(=O)O[C@H](c3ccccc3)[C@H](c3ccccc3)N1[C@@H]2c1ccccc1OCCO | 0.193 | 0.956 | 0.538 | 0.834 | 1.38 | 1.5 | -1.17 | 0.684 | 0.403 | -1.07 (inactive)
17 | CCOC(=O)C[C@H]1[C@H](OC(=O)c2ccc(-c3ccccc3)cc2)[C@@H](NC(=O)CC(C)C)c2cc(OCCCO)ccc2N1C(=O)c1ccc2ccccc2n1 | -0.282 | 0.516 | 0.365 | 0.944 | 0.285 | 0.0792 | 0.5 | 0.455 | 0.262 | 0.854 (inactive)
18 | CCCCN1CC=CC23O[C@@H]4/C=C\CCC(C)OC(=O)C4[C@H]2C(=O)N(CCCO)[C@@H]3C1=O (stereo not given in full) | 1.41 | -0.708 | -0.198 | -0.992 | -0.885 | -1.24 | -0.573 | -0.46 | -0.588 | 0.821 (inactive)
19 | NC(=O)NCC#Cc1ccc2c(c1)[C@]1(C(=O)N2)[C@H](C(=O)N2CCN(c3ncccn3)CC2)[C@H]2C(=O)O[C@H](c3ccccc3)[C@H](c3ccccc3)N2[C@@H]1c1ccc(O)cc1 | 1.43 | 1.14 | 0.244 | 0.768 | 1.37 | 1.3 | -0.982 | 0.36 | 0.542 | -0.598 (inactive)
20 | COC(=O)[C@@]1(Cc2ccc(OC)cc2)[C@H]2c3cc(C(=O)N4CCCC4)n(CCO)c3C[C@H]2CN1C(=O)c1ccccc1 | 0.603 | 1.18 | 1.05 | 0.875 | 0.113 | -0.2 | -0.117 | -0.539 | 1.03 | 1.01 (inactive)
21 | CCCC=C(CCC)[C@@H](NS(=O)(=O)c1ccc(C(F)(F)F)cc1)c1ccccc1 | 0.294 | 0.887 | 0.672 | 0.698 | 0.225 | -0.148 | -2.69 | -0.141 | 0.663 | 2.72 (inactive)
22 | COC(=O)[C@@H]1N=C(c2ccc(OCCCO)cc2)O[C@@H]1c1ccccc1 | 1.33 | -0.314 | -0.137 | -0.887 | -1.36 | -0.837 | 0.135 | -0.447 | -0.0306 | -13.4 (active)
23 | C=CCNC(=O)[C@@H]1[C@H]2C(=O)O[C@H](c3ccccc3)[C@H](c3ccccc3)N2[C@H](c2ccccc2OCCO)[C@@]12C(=O)Nc1ccc(C#CCCO)cc12 | 0.169 | 0.723 | 0.415 | 0.862 | 1.43 | 1.62 | 0.861 | 1.32 | 0.5 | 0.467 (inactive)
24 | COc1ccc(CCNC(=O)[C@@]2(c3ccc([N+](=O)[O-])cc3)CC(=O)N(C3CCCCC3)[C@@H]2c2ccc(CO)cc2)cc1 | 1.84 | 1.22 | 0.757 | 0.393 | 0.695 | 0.373 | 2.09 | -0.381 | 0.793 | -1.74 (inactive)
